From PubChem BioAssay AID1159580 (chemical genetic matrix, 2015)
Values joined by “and” are separate entries in the source; they are usually repeats but may differ in a detail not shown here. Equal entries are not always repeated. The campaign covered roughly 5,500 compounds. About 2,000 (36%) were called active. Inconclusive results (about 18%) are left out. Cut-off read from the data, not from the text of the source: active = normalized growth mostly below about 0.91 (no sharp cut-off); inconclusive = no clear call, values can overlap the other calls; inactive = mostly above about 0.92. The list shows a part of the results.

Assay: chemical genetic growth profiling, strain panel (AID 1159580);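 note: tested at 20 µM; growth read once vehicle control cultures reached saturation at 30 °C; 1 = growth at the plate median or of vehicle wells; lower values mean less growth of the strain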
Details: growth OD

Measured: normalized growth

Cc1cccc(C)c1OCC(C)N (stereo not drawn)
inactive: S. cerevisiae deletion strains, locus YKL009W, strain mrt4, hits give low values 0.972 | S. cerevisiae deletion strains, locus YKL068W, hits give low values 0.982 | S. cerevisiae deletion strains, locus YKL085W, strain MDH1 (second series), hits give low values 1.04 | S. cerevisiae deletion strains, locus YKL085W, strain MDH1, hits give low values 1.04 | S. cerevisiae deletion strains, locus YKL160W, strain elf1, hits give low values 1 | S. cerevisiae deletion strains, locus YKL190W, strain CNB1, hits give low values 0.996 | S. cerevisiae deletion strains, locus YKR001C, strain vps1, hits give low values 0.99 | S. cerevisiae deletion strains, locus YKR026C, strain gcn3, hits give low values 0.999 | S. cerevisiae deletion strains, locus YKR091W, strain srl3, hits give low values 1.01 | S. cerevisiae deletion strains, locus YLL001W, strain dnm1, hits give low values 1.02 | S. cerevisiae deletion strains, locus YLL026W, hits give low values 1.02 | S. cerevisiae deletion strains, locus YLL041C, strain sdh2, hits give low values 1.01 | S. cerevisiae deletion strains, locus YLR027C, strain aat2, hits give low values 1.01 | S. cerevisiae deletion strains, locus YLR039C, strain RIC1, hits give low values 1.02 | S. cerevisiae deletion strains, locus YLR058C, strain SHM2, hits give low values 0.998 | S. cerevisiae deletion strains, locus YLR102C, strain apc9, hits give low values 0.989 | S. cerevisiae deletion strains, locus YLR113W, strain HOG1, hits give low values 0.987 | S. cerevisiae deletion strains, locus YLR221C, strain rsa3, hits give low values 1 | S. cerevisiae deletion strains, locus YLR258W, strain gsy2, hits give low values 1.01 | S. cerevisiae deletion strains, locus YLR262C, strain YPT6 (second series), hits give low values 1.01 | S. cerevisiae deletion strains, locus YLR262C, strain YPT6, hits give low values 0.993 | S. cerevisiae deletion strains, locus YLR268W, strain sec22, hits give low values 0.993 | S. cerevisiae deletion strains, locus YLR320W, strain mms22, hits give low values 1.03 | S. cerevisiae deletion strains, locus YLR330W, strain CHS5, hits give low values 0.992 | S. cerevisiae deletion strains, locus YLR342W, strain FKS1 (second series), hits give low values 1.01 | S. cerevisiae deletion strains, locus YLR342W, strain FKS1, hits give low values 1.01 | S. cerevisiae deletion strains, locus YLR357W, strain rsc2, hits give low values 1.02 | S. cerevisiae deletion strains, locus YLR370C, strain arc18, hits give low values 1.01 | S. cerevisiae deletion strains, locus YLR371W, strain rom2, hits give low values 0.988 | S. cerevisiae deletion strains, locus YLR384C, strain iki3, hits give low values 1.01 | S. cerevisiae deletion strains, locus YLR418C, strain cdc73, hits give low values 1.03 | S. cerevisiae deletion strains, locus YML016C, strain PPZ1, hits give low values 0.995 | S. cerevisiae deletion strains, locus YML032C, strain rad52, hits give low values 1 | S. cerevisiae deletion strains, locus YML120C, strain ndi1, hits give low values 1 | S. cerevisiae deletion strains, locus YML124C, strain tub3, hits give low values 0.991 | S. cerevisiae deletion strains, locus YMR058W, strain fet3, hits give low values 1.02 | S. cerevisiae deletion strains, locus YMR078C, strain ctf18, hits give low values 0.986 | S. cerevisiae deletion strains, locus YMR125W, strain sto1, hits give low values 1.01 | S. cerevisiae deletion strains, locus YMR129W, hits give low values 0.994 | S. cerevisiae deletion strains, locus YMR205C, strain PFK2, hits give low values 1.03 | S. cerevisiae deletion strains, locus YMR223W, strain ubp8, hits give low values 1.01 | S. cerevisiae deletion strains, locus YMR231W, strain pep5, hits give low values 1.01 | S. cerevisiae deletion strains, locus YMR263W, strain SAP30, hits give low values 0.993 | S. cerevisiae deletion strains, locus YMR307W, strain GAS1, hits give low values 0.969 | S. cerevisiae deletion strains, locus YNL067W, strain RPL9B, hits give low values 1.01 | S. cerevisiae deletion strains, locus YNL071W, strain lat1, hits give low values 1.01 | S. cerevisiae deletion strains, locus YNL153C, strain GIM3, hits give low values 1.03 and 1 | S. cerevisiae deletion strains, locus YNL175C, strain NOP13, hits give low values 1 | S. cerevisiae deletion strains, locus YNL183C, strain NPR1, hits give low values 0.956 | S. cerevisiae deletion strains, locus YNL197C, strain WHI3, hits give low values 0.992 | S. cerevisiae deletion strains, locus YNL209W, strain ssb2, hits give low values 1.01 | S. cerevisiae deletion strains, locus YNL224C, strain SQS1, hits give low values 1 | S. cerevisiae deletion strains, locus YNL233W, strain BNI4, hits give low values 1.03 | S. cerevisiae deletion strains, locus YNL248C, strain rpa49, hits give low values 0.991 | S. cerevisiae deletion strains, locus YNL250W, strain rad50, hits give low values 0.987 | S. cerevisiae deletion strains, locus YNL271C, strain bni1, hits give low values 0.985 | S. cerevisiae deletion strains, locus YNL298W, strain CLA4, hits give low values 0.986 | S. cerevisiae deletion strains, locus YNL307C, strain MCK1, hits give low values 1.02 | S. cerevisiae deletion strains, locus YNL322C, strain KRE1 (second series), hits give low values 1 | S. cerevisiae deletion strains, locus YNL322C, strain KRE1, hits give low values 0.991 | S. cerevisiae deletion strains, locus YNR049C, strain mso1, hits give low values 1 | S. cerevisiae deletion strains, locus YNR052C, strain pop2, hits give low values 0.977 | S. cerevisiae deletion strains, locus YOL006C, strain TOP1, hits give low values 1.11 | S. cerevisiae deletion strains, locus YOL012C, strain htz1 1.19 | S. cerevisiae deletion strains, locus YOL147C, strain pex11, hits give low values 0.99 | S. cerevisiae deletion strains, locus YOR001W, strain rrp6, hits give low values 0.994 | S. cerevisiae deletion strains, locus YOR061W, strain CKA2, hits give low values 0.998 | S. cerevisiae deletion strains, locus YOR069W, strain VPS5, hits give low values 0.988 | S. cerevisiae deletion strains, locus YOR070C, strain gyp1, hits give low values 0.997 | S. cerevisiae deletion strains, locus YOR080W, strain dia2, hits give low values 1.01 | S. cerevisiae deletion strains, locus YOR083W, strain WHI5 (second series), hits give low values 1 | S. cerevisiae deletion strains, locus YOR083W, strain WHI5, hits give low values 0.993 | S. cerevisiae deletion strains, locus YOR106W, strain vam3, hits give low values 1.01 | S. cerevisiae deletion strains, locus YOR136W, strain idh2, hits give low values 0.987 | S. cerevisiae deletion strains, locus YOR144C, strain elg1, hits give low values 0.991 | S. cerevisiae deletion strains, locus YOR184W, strain ser1, hits give low values 1.03 | S. cerevisiae deletion strains, locus YOR231W, strain MKK1, hits give low values 0.999 | S. cerevisiae deletion strains, locus YOR265W, strain rbl2, hits give low values 1.01 | S. cerevisiae deletion strains, locus YOR270C, strain vph1, hits give low values 1.05 | S. cerevisiae deletion strains, locus YOR290C, strain snf2, hits give low values 1 | S. cerevisiae deletion strains, locus YOR316C, strain cot1, hits give low values 0.977 | S. cerevisiae deletion strains, locus YPL051W, strain arl3, hits give low values 1 | S. cerevisiae deletion strains, locus YPL078C, strain atp4, hits give low values 1 | S. cerevisiae deletion strains, locus YPL106C, strain sse1, hits give low values 1.02 | S. cerevisiae deletion strains, locus YPL240C, strain hsp82, hits give low values 1.01 | S. cerevisiae deletion strains, locus YPL241C, strain CIN2, hits give low values 0.995 | S. cerevisiae deletion strains, locus YPL256C, strain CLN2, hits give low values 0.998 | S. cerevisiae deletion strains, locus YPR119W, strain clb2, hits give low values 0.993 | S. cerevisiae deletion strains, locus YPR141C, strain kar3, hits give low values 0.983 | S. cerevisiae deletion strains, locus YPR163C, strain tif3, hits give low values 0.981 | S. cerevisiae deletion strains, locus YPR167C, strain met16, hits give low values 0.978 | S. cerevisiae deletion strains, strain wtn01, hits give low values 0.983 | S. cerevisiae strains, strain wild type, hits give low values 0.997
